# Results as given in PubChem BioAssay (NCI).
# The panel holds about 83,000 compounds, 20% with a hit somewhere; the sample as a whole holds those more often.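 Values shown are percent growth following 48 h exposure of cells in 96-well plates to a single concentration of compound; below 10 was considered active.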 A number with no mark means an inactive call. Activity calls are given as the source filed them.
# Tested on: MDA-MB-468 breast
# Assay: NCI-60 one-dose screen, 48 h (100 = growth as untreated, 0 = no growth, -100 = all killed)
# Conditions: 10 µM unless noted
row,SMILES,growth
1,CC1(COc2ccc3c(c2)ncn3-c2ccc3cccc(N4CCC(N)CC4)c3n2)COC1,-20.6% (active)
2,CC(=O)O[C@]1(C)CC[C@H]2[C@H](CNCCc3ccc(Cl)cc3)C(=O)O[C@@H]2C2=C(C)C(=O)C[C@H]21,47.3%
3,COc1ccc(Nc2ncc(Br)c(NCCCNC(=O)C3CCC3)n2)cc1,71.2%
4,O=C(/C=C/C12c3ccccc3C(c3ccccc31)C1C(=O)NC(=O)C12)c1ccccn1 (configuration not stated),-13.1% (active)
5,CCCCCCCC/C=C\CCCCCCCC(=O)OCCCCCC,95.8%
6,COc1ccc(/C=C(\C#N)c2cc(OC)c3c(c2)OCO3)cc1,-4.06% (active)
7,Cc1c(C)c2c(c(C)c1OC(=O)CCC(=O)[O-])CCC(C)(CCCCCCCCCCC[P+](c1ccccc1)(c1ccccc1)c1ccccc1)O2 (configuration not stated),-70.4% (active)
8,Cc1sc2ncn(CC(=O)Nc3ccc(S(N)(=O)=O)cc3)c(=O)c2c1C,104%
9,C/C(=N\Nc1ccc([N+](=O)[O-])cc1[N+](=O)[O-])c1ccc(Br)cc1,108%
10,C#CCOc1ccccc1/C=N/Nc1nc(-c2ccc(Cl)cc2)cs1,95.6%
11,O=C(Cc1cccc(OC(F)(F)F)c1)Nc1ccc(CCCCc2nnc(NC(=O)Cc3ccccn3)s2)nn1,52.3%
12,COc1cc(-c2ccc(-[n+]3nc(-c4ccc([N+](=O)[O-])cc4)nn3-c3ccc([N+](=O)[O-])cc3)c(OC)c2)ccc1-[n+]1nc(-c2ccc([N+](=O)[O-])cc2)nn1-c1ccc([N+](=O)[O-])cc1,-62.2% (active)
